SMILES strings stand for the structures. Compounds without any hit were thinned out: in the full panel of roughly 83,000, 20% have a hit.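 In brief: 96-well plates, 48 h treatment, single concentration, percent growth endpoint.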 Unmarked numbers belong to inactive results. Activity calls are given as the source filed them. The calls were made as follows: active = growth percent below 10; inactive = the rest.

Among the test systems are SR leukemia; RPMI-8226 leukemia; OVCAR-8 ovarian; OVCAR-4 ovarian; SK-OV-3 ovarian; IGROV1 ovarian; OVCAR-3 ovarian; HS 578T breast; NCI/ADR-RES ovarian; T-47D breast; BT-549 breast; MDA-MB-435 melanoma; SW-620 colon; HCT-116 colon; HCC-2998 colon; MCF7 breast; KM12 colon.
What all share (assay): NCI-60 one-dose screen, 48 h (100 = growth as untreated, 0 = no growth, -100 = all killed)
What all share (conditions): 10 µM

Regarding `N=C(N)c1ccc(-c2ccc(-c3ccccc3)s2)s1`, the growth in the test on SR leukemia was -40% (active); in the test with RPMI-8226 leukemia it was -44.3% (active); with OVCAR-8 ovarian, -39.9% (active); in the test with OVCAR-4 ovarian, -70.2% (active); with SK-OV-3 ovarian, -50.1% (active); in the test on IGROV1 ovarian it was -31.1% (active). The growth with OVCAR-3 ovarian was -41.3% (active); in the test on HS 578T breast, -21% (active); with NCI/ADR-RES ovarian, -35.2% (active); in the test on T-47D breast, -66.9% (active); with BT-549 breast, 88.9%; in the test on MDA-MB-435 melanoma it was -83.3% (active). Also, the growth in the test on SW-620 colon is -71.1% (active); in the test on HCT-116 colon, -62% (active); in the test on HCC-2998 colon, -80.8% (active).

As to `N#CC1C=Cc2c(ccc3ccccc23)N1C(=O)c1ccccc1` (centres undefined), the growth with SR leukemia was 13.9%; in the test on RPMI-8226 leukemia, 38.1%; with OVCAR-8 ovarian, 25.7%; in the test with OVCAR-4 ovarian it was 45.2%; with SK-OV-3 ovarian, 4.99% (active); in the test on IGROV1 ovarian, 26%. The growth in the test on OVCAR-3 ovarian is -56.5% (active); in the test on HS 578T breast, -8.86% (active); in the test with NCI/ADR-RES ovarian, -21.8% (active); with T-47D breast, 56.7%; in the test on BT-549 breast it was 33.5%; with MDA-MB-435 melanoma it was -31.4% (active). The growth was 21.8% in the test on SW-620 colon; 21.5% in the test with MCF7 breast; 12% in the test with HCT-116 colon; 10.3% in the test on HCC-2998 colon; -6.86% (active) in the test on KM12 colon.

For the molecule `NS(=O)(=O)c1ccc(N2N=C(c3ccc(-c4ccccc4)cc3)CC2c2ccc(Cl)cc2)cc1` (centres undefined), the growth with SR leukemia is 73.5%; in the test on RPMI-8226 leukemia, 63.4%; in the test on OVCAR-8 ovarian, 78%; with OVCAR-4 ovarian it was 76.1%; in the test on SK-OV-3 ovarian, 95%; in the test on IGROV1 ovarian it was 88.1%. Moreover, the growth with OVCAR-3 ovarian was 94.3%; with HS 578T breast, 88.6%; with NCI/ADR-RES ovarian it was 84.5%; in the test with T-47D breast it was 74.6%; in the test on BT-549 breast, 116%; in the test on MDA-MB-435 melanoma, 77.4%. Also, the growth in the test on SW-620 colon was 93.2%; in the test with MCF7 breast it was 62.6%; in the test on HCT-116 colon it was 50.4%; with HCC-2998 colon, 89.3%; in the test with KM12 colon, 68.6%.

Turning to `NC1CCC(Nc2nc(NCc3ccc(-c4cccs4)nc3)c3ncn(C4CCCC4)c3n2)CC1` (centres undefined), the growth with SR leukemia was -33.2% (active); with RPMI-8226 leukemia, -20.5% (active); with OVCAR-8 ovarian it was 12.2%; with OVCAR-4 ovarian it was 5.74% (active); in the test on SK-OV-3 ovarian, 4.04% (active); in the test with IGROV1 ovarian, 8.26% (active). For the same molecule, the growth in the test with OVCAR-3 ovarian was 2.56% (active); with HS 578T breast, 6.97% (active); in the test on NCI/ADR-RES ovarian it was 38.1%; with T-47D breast it was -22.9% (active); with BT-549 breast, -27.4% (active); in the test on MDA-MB-435 melanoma it was -53.2% (active). The growth was 6.7% (active) in the test with SW-620 colon; -34% (active) in the test on MCF7 breast; 0.721% (active) in the test with HCT-116 colon; -43.1% (active) in the test on HCC-2998 colon; 5.58% (active) in the test with KM12 colon.

Regarding `CC1(CO)CCCC12OCCO2` (centres undefined), the growth is 93.3% in the test with SR leukemia; 100% in the test with RPMI-8226 leukemia; 106% in the test on OVCAR-8 ovarian; 111% in the test with OVCAR-4 ovarian; 111% in the test on SK-OV-3 ovarian; 104% in the test on IGROV1 ovarian. Moreover, the growth was 108% with OVCAR-3 ovarian; 119% in the test on HS 578T breast; 113% in the test with NCI/ADR-RES ovarian; 111% in the test on T-47D breast; 99.9% in the test on BT-549 breast; 92.8% in the test on MDA-MB-435 melanoma. Besides, the growth in the test on SW-620 colon is 108%; with MCF7 breast it was 95.2%; in the test with HCT-116 colon, 105%; in the test on HCC-2998 colon, 111%; in the test on KM12 colon it was 112%.

With `CCCCN(CCCC)c1ccc(C(=NC(C)CCCN(CC)CC)c2ccc(N(C)C)cc2)cc1` (centres undefined), the growth in the test with SR leukemia was -26.2% (active); in the test with RPMI-8226 leukemia, -43.6% (active); in the test on OVCAR-8 ovarian it was -49% (active); in the test with OVCAR-4 ovarian, -13.5% (active); in the test on SK-OV-3 ovarian, -70.9% (active); in the test with OVCAR-3 ovarian, -47.7% (active). Further, the growth with HS 578T breast is -49.8% (active); in the test on NCI/ADR-RES ovarian, -51% (active); in the test with T-47D breast, -55.8% (active); with BT-549 breast, -27.2% (active); in the test with MDA-MB-435 melanoma, -87.5% (active); in the test with SW-620 colon, -66.7% (active). The growth in the test on MCF7 breast is -80.9% (active); in the test with HCT-116 colon, -81.5% (active); in the test on HCC-2998 colon, -59% (active); in the test on KM12 colon, -14.3% (active).

Consider `CCCCCN(CCCCC)C(C)C(O)c1ccc2cc(Cl)c3ccccc3c2c1` (centres undefined), for which the growth in the test with SR leukemia is 84.7%; with RPMI-8226 leukemia, 84.1%; with OVCAR-8 ovarian, 99.9%; in the test on OVCAR-4 ovarian, 105%; in the test with SK-OV-3 ovarian, 88.8%; in the test on IGROV1 ovarian, 98.3%. Also, the growth in the test with OVCAR-3 ovarian was 97.4%; with HS 578T breast, 89.4%; in the test with NCI/ADR-RES ovarian, 98.9%; with T-47D breast, 83.8%; in the test with BT-549 breast, 110%; with MDA-MB-435 melanoma, 103%. In addition, the growth in the test on SW-620 colon is 80%; in the test with MCF7 breast it was 90.6%; with HCT-116 colon, 65.7%; in the test with HCC-2998 colon, 97.6%; with KM12 colon, 103%.

Turning to `N#Cc1cnc2ccc(NCc3cnc[nH]3)cc2c1Nc1ccc(F)c(Cl)c1`, the growth with SR leukemia was 66.1%; in the test with RPMI-8226 leukemia, 83.2%; in the test with OVCAR-8 ovarian, 46.6%; with OVCAR-4 ovarian, 42.9%; in the test on SK-OV-3 ovarian, 39.9%; in the test on IGROV1 ovarian, 22.4%. Also, the growth in the test with OVCAR-3 ovarian was 49.7%; in the test with HS 578T breast, 90.9%; in the test with NCI/ADR-RES ovarian, 98.7%; with T-47D breast it was 57.2%; with BT-549 breast, 74.2%; in the test on MDA-MB-435 melanoma, 92.4%. The growth in the test on SW-620 colon was 71.7%; with MCF7 breast it was 91.9%; with HCT-116 colon it was 56.1%; in the test with HCC-2998 colon, 91.4%; in the test on KM12 colon, 84.2%.

Turning to `COc1ccc2nc(/C=C/c3ccc(N(C)C)cc3)sc2c1`, the growth is 86.1% in the test with SR leukemia; 104% with RPMI-8226 leukemia; 115% in the test on OVCAR-8 ovarian; 107% in the test with OVCAR-4 ovarian; 197% with SK-OV-3 ovarian; 82.5% with IGROV1 ovarian. In addition, the growth is 103% in the test on OVCAR-3 ovarian; 102% in the test with HS 578T breast; 93.1% in the test with NCI/ADR-RES ovarian; 300% with T-47D breast; 104% in the test with BT-549 breast; 90.3% in the test with MDA-MB-435 melanoma. Moreover, the growth is 93.6% in the test with SW-620 colon, 96.6% in the test with MCF7 breast, 105% with HCT-116 colon and 104% in the test with KM12 colon.
